In PubChem BioAssay AID651718 (The Scripps Research Institute Molecular Screening Center, 2012):
Out of some 360,000 compounds screened, about 2,700 (0.75%) were called active. Rule as the data show it: active = inhibition above about 4.5%; inactive = the rest. Only a selection was taken, and actives are over-represented in it overall.

Each compound was assayed on Methionine sulfoxide reductase A (Bos taurus) (assay: inhibition of methionine sulfoxide reductase A – biochemical, absorbance, bovine, HTS, primary screen (AID 651718;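 also: 0% = vehicle wells with enzyme and 100% = reference inhibitor wells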)). Settings: purified bovine MsrA, absorbance read-out; at 15.5 µM; hits give high values.

inhibition, inactive:
CCOc1cccc(NC(=O)Cn2nc(-c3ccc4c(c3)OCCO4)ccc2=O)c1 -0.18%, COc1ccc(CN2CCC(C)(Oc3cccc(F)c3)C2)c2ccccc12 (stereo not drawn) 0.31%, Nc1ncnc2c1ncn2[C@@H]1O[C@H](C(=O)N[C@@H](CCc2ccccc2)C(=O)NCC(=O)N2CCOCC2)[C@@H](O)[C@H]1O -0.08%, CSC1=NCCN1C(=O)c1ccc(S(=O)(=O)N2CCOCC2)cc1 0.32%, Cc1ccc(C(=O)Nc2c(C#N)c(C)c(C)n2Cc2ccccc2)cc1 -0.41%, Nc1nnnn1/N=C/c1cccs1 0.3%, O=C(Cc1ccccc1)N/N=C/c1ccc(Cl)cc1Cl 0.83%, C[C@H]1[C@H](c2ccccc2)Oc2cc(Br)ccc2S(=O)(=O)N1Cc1cccc(F)c1 -0.62%, CN(C)S(=O)(=O)c1cccc(NC(=S)N/N=C/C(=O)c2ccccc2)c1 1.15%, N#Cc1cccc(C(=O)NCC2CCN(C(=O)C(=O)c3cc4ccccc4o3)CC2)c1 1.67%, CC(=O)N1C[C@@H](CO)[C@@H](N(C)C(=O)C(C)(C)C)C[C@H]1c1ccccc1Br 0.66%, CN1C(=O)C2CC(O)C(SC3CC4C(=O)N(C)C(=O)C4CC3O)CC2C1=O (stereo not drawn) -0.2%, O=c1c2ccccc2nnn1CSc1nc2sc3c(c2c(=O)n1CC1CCCO1)CCC3 (stereo not drawn) -0.37%, O=C(O)c1ccccc1Cc1ccc(F)c2ccccc12 0.31%, COc1ccc(S(=O)(=O)NC(C)c2ccccc2)cc1C(=O)N1CCCCC1 (stereo not drawn) 0.8%, COC(=O)C1=C(C)NC(=S)NC1c1ccc(OC)cc1 (stereo not drawn) 0.87%, Cc1ccc(-c2noc(CC(c3ccccc3)c3ccccc3)n2)cc1 0.66%, CCC(=O)c1ccc(OC(=O)/C=C/c2cc(OC)c(OC)c(OC)c2)cc1 1.16%, CC(=O)C1=C(C)NC(C)=C(C(C)=O)C1c1cn(-c2ccccc2)nc1-c1cccs1 1.65%

inhibition, active:
Nc1nnnn1CC(=O)N/N=C/c1ccc(-c2cccc(Cl)c2)o1 5.41%, CCOC(=O)C(C)n1cnc2scc(-c3ccc(C)c(C)c3)c2c1=O (stereo not drawn) 8.45%, NC(=S)NN=Cc1ccc(OC(=O)COc2cc(Cl)c(Cl)cc2Cl)cn1 4.84%, COCCNC(=S)N/N=C/c1c(C)[nH]c2ccccc12 5.52%
